Source: PubChem BioAssay (several laboratories)
GDH-TPI counter = inhibits GDH-TPI coupling enzymes, artifact for Mtb FBA screen. GDH-TPI coupled enzyme counterscreen, NADH absorbance. inhibition, % at 4.8 µM. hit rate 1.2% among 360,000. AID 588335; in the data active = inhibition above about 30%;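 also: 0% = DMSO wells and 100% = wells lacking the enzyme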
PrPC TRFRET = inhibitors of human cell surface prion protein PrPC. P04156. TR-FRET read-out. inhibition, % at 13.8 µM. hit rate 0.43% among 370,000; in the data active = inhibition above about 24%; also: 0% = median of the test wells and 100% = reference compound wells
TcdB inh = blocks C. difficile toxin B glycohydrolase activity | inhibition, % at 9.99 µM | TcdB glycohydrolase enzymatic assay, plate reader | hit rate 0.24% among 350,000 | AID 652162 | P18177; in the data active = inhibition above about 10%
FBA Mtb inh = Mtb fructose-bisphosphate aldolase inhibition. P9WQA3. purified M. tuberculosis FBA, fluorescence read-out. inhibition, % at 1 µM. hit rate 2.3% among 360,000. AID 588726; in the data active = inhibition above about 27%;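 also: 0% = vehicle and 100% = reference inhibitor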
Target sequence (P9WQA3 whole entry, looked up): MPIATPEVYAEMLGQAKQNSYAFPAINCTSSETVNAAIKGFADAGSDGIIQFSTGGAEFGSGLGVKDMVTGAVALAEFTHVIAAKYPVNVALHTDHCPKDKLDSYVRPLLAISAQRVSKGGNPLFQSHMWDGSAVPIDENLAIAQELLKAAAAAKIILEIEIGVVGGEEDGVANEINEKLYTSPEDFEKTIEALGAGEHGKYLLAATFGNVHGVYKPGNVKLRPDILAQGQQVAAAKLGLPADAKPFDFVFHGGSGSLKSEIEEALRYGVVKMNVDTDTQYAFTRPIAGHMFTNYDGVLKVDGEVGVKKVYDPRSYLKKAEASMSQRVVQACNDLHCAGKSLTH
Yp Topo-I inh = Y. pestis Topo-I inhibition via cleavage products; Y. pestis Topo-I cleavage product accumulation, plate reader; hit rate 0.064% among 360,000; activity, % at 10 µM; in the data active = activity above about 50%, passing the limit was not always enough
The depositor's hits bear a star; / = not tested or not shown; + = active, no number. An excerpt weighted towards active compounds, which were near 3.2% of everything screened.

SMILES	GDH-TPI counter	PrPC TRFRET	TcdB inh	FBA Mtb inh	Yp Topo-I inh
Cc1cccc(C)c1NC(=S)N/N=C/c1ccc(C(=O)O)cc1	45*	3	0	5	5
O=C(O)c1cc(NS(=O)(=O)c2ccc(NC3CCCCC3)c([N+](=O)[O-])c2)cc(C(=O)O)c1	0	-6	13*	-3	1
COc1cccc(NC(=O)C2CCCN2S(=O)(=O)c2ccc3c(c2)C(C)(C)C(=O)N3C)c1 (stereo unspecified)	-1	8	2	-1	-2
COCC(=O)N1[C@H](CO)[C@@H]2c3ccccc3N(C(=O)C3CC3)C[C@@H]21	/	/	0	/	/
CC(NC(=O)c1ccccc1N)c1ccccc1 (stereo unspecified)	-5	-1	1	47*	9
Nc1oc2ccccc2c(=O)c1C=O	0	-7	/	0	-3
Cc1ccc(C)c(-n2c(C)cc(/C=N/NC(=O)c3c(C)nc4cc(C)ccn34)c2C)c1	39*	4	/	2	-2
CCN(CC)c1ccc(/C=C2\C(=O)NC(=O)N(CC3CCCO3)C2=O)cc1 (stereo unspecified)	33*	10	2	-1	4
CN(C)C(=O)[C@@H]1[C@@H](CO)[C@@H]2Cn3c(ccc(-c4ccccc4)c3=O)[C@@H]2N1C(=O)c1ccccn1	/	/	-1	/	/
CCCNC(=O)C[C@H]1CC[C@@H]2[C@@H](COc3ccc(NC(=O)c4ccc5c(c4)OCO5)cc3C(=O)N2C)O1	/	/	12*	/	/
CN(C)C(=O)c1cccn(Cc2ccc(C(F)(F)F)cc2)c1=O	6	4	0	1	5
CCOC(=O)COc1ccc2c(c1)C(=O)CC(C)(c1cccnc1)O2 (stereo unspecified)	-4	/	0	59*	5
C[C@@H]1CCCCO[C@@H](CN(C)C(=O)CCC(F)(F)F)[C@H](C)CN([C@H](C)CO)C(=O)c2cc(NC(=O)c3ccncc3)ccc2O1	/	/	-2	/	/
O=C(N[C@@H](Cc1c[nH]c2ccccc12)C(=O)O)C1CCN(S(=O)(=O)c2ccc(Cl)cc2)CC1	-10	-1	1	1	9
C[C@H](CO)N1C[C@H](C)[C@H](CN(C)S(=O)(=O)c2ccccc2)Oc2ccc(NC(=O)Nc3ccccc3)cc2CC1=O	/	/	-1	/	/
N#C[C@H]1[C@@H](c2ccc(-c3ccccc3)cc2)[C@H](CO)N1C(=O)Cc1ccccc1	/	/	-1	/	/
c1ccc(Cc2nnc3n2N=C(c2ccccc2)CS3)cc1	0	7	16*	4	14
CC(C)c1cc(CN2CCN(Cc3ccc(F)c(F)c3)C(CCO)C2)[nH]n1 (stereo unspecified)	2	-5	10*	0	-3
O=C(Oc1ccc2ccc(=O)oc2c1)c1ccc([N+](=O)[O-])cc1	-2	-4	-1	183*	-2
CCN(CC)c1cc(C)c(C#N)c2nc3ccccc3n12	-14	-7	0	23	7
Fc1ccc(C2=CC(c3ccco3)n3ncnc3N2)cc1 (stereo unspecified)	19	/	/	113*	-3
COc1cc(OC)c(C2Nc3ccccc3NC3=C2C(=O)CC(C)(C)C3)cc1OC (stereo unspecified)	7	-5	1	1	0
COCCNC(=O)C[C@@H]1CC[C@H]2[C@@H](COC[C@H](O)CN2C(=O)Nc2ccc3c(c2)OCO3)O1	/	/	0	/	/
CCN(CC)C(=O)c1sc2nc(-c3cccs3)cc(-c3cccs3)c2c1N	17	4	2	11	19
CCCCn1c(/N=C/c2ccc(N(C)C)cc2)nc2ccccc21	52*	7	/	-4	2
SMILES	GDH-TPI counter	PrPC TRFRET	TcdB inh	FBA Mtb inh	Yp Topo-I inh
O=C1CC(c2ccc(O)c(O)c2)Oc2cc(O)cc(O)c21 (stereo unspecified)	31*	-1	-6	6	-5
Cc1[nH]c2ccccc2c1/C=N\NC(=O)c1ccco1	57*	-1	0	-3	-5
COc1ccccc1-c1nc(C#N)c(NCc2ccc(F)cc2)o1	14	1	/	113*	-5
CO[C@@H]1CN(C)C(=O)c2ccc(NC(=O)c3ccc4c(c3)OCO4)cc2OC[C@@H](C)N(Cc2ccc3c(c2)OCO3)C[C@H]1C	/	/	-1	/	/
O=C(N[C@H]1CC[C@H](CCNC(=O)C2CCCCC2)O[C@H]1CO)c1ccncc1	/	/	-1	/	/
CC1(C)CC2CC(C)(CN2C(=O)COC(=O)c2cc(Cl)cc(Cl)c2N)C1 (stereo unspecified)	0	-2	1	23	-10
Cc1nn(C(=O)c2cc3sccc3[nH]2)c(C)c1C	35*	-4	2	-1	2
CC(C)CNC(=O)/C=C/C=C/c1ccc2c(c1)OCO2	39*	-12	1	8	7
COCCn1c(=NC(=O)c2ccc(S(=O)(=O)N3CCOCC3)cc2)sc2cc(S(N)(=O)=O)ccc21	33*	-4	0	0	9
CO[C@H]1CN(C)C(=O)c2ccc(NC(=O)C3CCCCC3)cc2OC[C@H](C)N(C(=O)c2ccccc2)C[C@@H]1C	/	/	0	/	/
COCCNc1cc(N)c([N+](=O)[O-])cc1[N+](=O)[O-]	16	-28	11*	-4	-3
O=C(CC12CC3CC(CC(C3)C1)C2)NCC(=O)OCc1cc(=O)oc2ccc3ccccc3c12	9	0	0	36*	48
O=[N+]([O-])c1ccc(Nc2ccccc2)c2nonc12	8	-30	0	-10	-1
CC(C)(C)OC(=O)NCc1ccc(NC(=O)c2nc[nH]c2C(=O)NCCNC(=O)c2[nH]cnc2C(=O)Nc2ccc(CNC(=O)OC(C)(C)C)cc2)cc1	0	/	/	-1	79*
O=C(Nc1ccccc1)N[C@H]1CC[C@H](CCn2cc(C3(O)CCCC3)nn2)O[C@@H]1CO	/	/	-1	/	/
COc1cc(/C=N/NC(=O)c2ccc3c(c2)OCCO3)c(Br)c(Br)c1O	37*	-1	3	-1	-16
Cc1cc(/C=C2\NC(=O)NC2=O)c(C)n1-c1cccnc1	45*	-6	-1	0	3
C[C@@H]1CN([C@H](C)CO)S(=O)(=O)c2ccc(C3=CCCC3)cc2O[C@@H]1CN(C)C(=O)c1cccnc1	/	/	1	/	/
CCCCCCn1c(N)c(C(=O)NCCN2CCOCC2)c2nc3ccccc3nc21	-1	-7	/	50*	15
O=C(NC1CC1)c1cccc(-c2cncc3nccn23)c1	16	-4	0	185*	-3
COc1ccc(-c2cc(=O)c3c(OC)c(OC)c(OC)cc3o2)cc1	32*	10	0	-1	22
O=C(CN1CCN(c2nc(-c3ccccc3)cs2)CC1)Nc1ccc(F)cc1F	/	2	/	/	/
Cn1c(=O)c2cc(NC(=O)Nc3cccnc3)ccc2n1Cc1ccc(Cl)cc1	-2	4	1	135*	15
Cn1c(-c2ccccc2)c(/C=N/NC(=O)c2ccc(O)cc2)c2ccccc21	52*	24	2	3	-4
CCn1c(SCC(=O)NC2CCCCC2)nnc1-c1cccs1	6	-4	-1	5	0
CCOC(=O)CCSc1nc(C)c2cc(C)c(C)cc2n1	-3	6	/	2	25
CN(C[C@@H]1N[C@@H](CO)[C@@H]1c1ccc(C2=CCCC2)cc1)S(C)(=O)=O	/	/	-1	/	/
